Bioassay records as filed in PubChem.
ATXN viability: viability counter-screen for ATXN expression inhibitors. S2 cells (HEK-293 line with an ATXN2-luciferase reporter) viability, CellTiter-Fluor protease fluorescence, 24 h. Potency, µM (top dose mostly 56.7 µM), most hits filed as cytotoxic. 400,000 tested, 0.49% active. AID 651635; also: nearly all actives have a fitted effect of over 40% in size
ATXN2 expr inh: ATXN2 expression inhibition; HEK-293 ATXN2-luciferase reporter, luminescence, 24 h; Potency, µM (top dose mostly 57 µM), inactives show at the top dose activity change, negative = inhibition, actives largely listed as inhibitors; 360,000 tested, 0.72% active; also: % is scaled to controls: 0 for no effect and ±100 for the full control effect; nearly all actives have a fitted effect of over 55% in size
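qHTS (up to 57 uM final) was run with 24 h compound exposure of reporter cells at 37 °C. Each well was multiplexed: SteadyGlo luminescence measured ATXN2-luciferase expression after a fluorogenic Gly-Phe-AFC viability readout (25 uM final).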
HT1080 IDH1KD tx: toxicity to HT-1080 IDH1 knockdown cells (counter line). HT-1080 IDH1 knockdown viability, ATP luminescence, 48 h. Potency, µM (titrated, usually from 46.1 µM), without a hit: top-dose activity, negative = toxicity, usual class: cytotoxic. 360,000 tested, 2% active;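 also: 0% = DMSO wells and -100% = cell-free medium wells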
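Luminescent ATP read-out (CellTiter-Glo, 10 min at room temperature) after 48 h compound exposure at 37 °C gave viability of IDH1-knockdown HT-1080 cells. Activity was normalised to DMSO and cell-free wells, then fitted as concentration-response curves.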
TGFb SMAD3 inh: blocks TGF-b signaling. HepG2 CAGA-GFP TGF-b/SMAD3 reporter, GFP fluorescence, 18 h; TGF-beta stimulated, 500 pg/mL final. Potency, µM (top dose mostly 46.1 µM), for inactives: at the top dose activity, negative = inhibition, usual class: inhibitors. 410,000 tested, 1.2% active. AID 588855; also: % is scaled to controls: 0 for no effect and ±100 for the full control effect; nearly all actives have a fitted effect of over 65% in size
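Inhibition was scored as loss of TGF-beta-induced (500 pg/mL final, 18 hours, 37 degrees C) GFP in HEPG2 cells carrying a CAGA-GFP reporter, in DMEM with 1% FBS. Well GFP was summed per cell; Activity was normalised to unstimulated and stimulated DMSO wells, then concentration-response fitting.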
HepG2 tox: counter-screen for TGF-b inhibitors: cytotoxicity in HepG2 cells; Potency, µM (highest dose often 46.1 µM), inactives show top-dose activity change, negative = cytotoxicity, actives largely listed as cytotoxic; HepG2 CAGA-GFP viability, ATP luminescence, 18 h; 410,000 tested, 0.76% active
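HepG2 CAGA-GFP cells (1000/well, DMEM with 1% FBS) received compound, then TGF-beta at 500 pg/mL final, and were incubated 18 hours at 37 degrees C. Viability was read by CellTiter-Glo luminescence. Media-only wells were set as complete cell-killing and DMSO as no toxicity.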
HT1080-NT tox: kills 2HG-producing HT-1080-NT fibrosarcoma cells | HT-1080-NT fibrosarcoma viability, CellTiter-Glo ATP luminescence, 48 h | 360,000 tested, 1.6% active | Potency, µM (series often up to 46.1 µM), for the others: top-dose activity, negative = less viability, usual class: cytotoxic | AID 686970;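 also: NT is the 2HG producing partner of a matched IDH1 knockdown line; 0% = DMSO-treated cells and -100% = media-only wells without cells; nearly all actives have a fitted effect of over 55% in size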
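750 cells/well, RPMI + 5% FBS; 2 h settle, compound pin-transfer, 48 h at 37 degrees C. CellTiter-Glo 10 min RT, luminescence. Normalized to DMSO and media-only wells.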
An asterisk follows results filed as active; [ ] = another dose, or the depositor's remark. A selection: hits, their analogues and other compounds. The true share with any hit is near 3.8%. Calls follow the shape of the dose curve; as a rule, active = well fitted curve in the direction sought with a large enough effect; inconclusive = small, poorly fitted or top-dose-only effect, or another doubt; inactive = no such curve, though single readings can be large; an effect the other way counts as inactive or inconclusive. Potency is read from the fitted curve at half-maximal effect.

Cc1cc2c(cc1NC(=O)c1ccccc1C)n(C)c(=O)c(=O)n2C was read as ATXN viability inactive, ATXN2 expr inh 4%, TGFb SMAD3 inh inconclusive and HepG2 tox -9%.
CCOc1ccc(Nc2ccnc3cc(Cl)ccc23)cc1 was read as ATXN viability inactive, ATXN2 expr inh -29%, HT1080 IDH1KD tx inconclusive, TGFb SMAD3 inh -16%, HepG2 tox -25% and HT1080-NT tox inconclusive.
`O=C(/C(=C/O)N=Nc1ccccc1)c1ccco1` gave ATXN viability inconclusive, ATXN2 expr inh -11%, HT1080 IDH1KD tx -23%, TGFb SMAD3 inh -12%, HepG2 tox -4% and HT1080-NT tox -3%.
CC(C)(C)c1ccc(S(=O)(=O)N2CCC(c3ccncc3)CC2)cc1 was read as ATXN viability inconclusive, ATXN2 expr inh inconclusive, TGFb SMAD3 inh 2.8µM* and HepG2 tox -69%.
Screening CCc1cccc2c(=O)c(C(=O)N3CCCCCC3)c[nH]c12 returned ATXN viability inconclusive, ATXN2 expr inh 3%, HT1080 IDH1KD tx 3%, TGFb SMAD3 inh -3%, HepG2 tox -3% and HT1080-NT tox -3%.
Screening Cc1ccc(-n2sc3cc(F)ccc3c2=O)c(C)c1 returned ATXN viability 22µM*, ATXN2 expr inh inconclusive, HT1080 IDH1KD tx inconclusive, TGFb SMAD3 inh inconclusive, HepG2 tox 11µM* and HT1080-NT tox inconclusive.
Screening CC1CCc2cc(F)cc3c2N1C(=O)C(C(=O)Nc1cnccn1)C3=O (stereo not drawn) returned TGFb SMAD3 inh 0% and HepG2 tox -25%.
Screening OCc1cn(-c2ccccc2)nc1-c1ccc(-c2nn(-c3ccccc3)cc2CO)cc1 returned ATXN viability inactive, ATXN2 expr inh -20%, HT1080 IDH1KD tx -19%, TGFb SMAD3 inh -1%, HepG2 tox -45% and HT1080-NT tox -17%.
Screening CCCCc1c(-c2ccccc2OC)ncn1Cc1ccc(Cl)cc1 returned ATXN viability inconclusive, ATXN2 expr inh inconclusive, HT1080 IDH1KD tx 18µM* and HT1080-NT tox inconclusive.
For O=C(CSc1ncc(-c2ccccc2)[nH]1)Nc1cccc(Br)c1 the results were ATXN viability inactive, ATXN2 expr inh -15%, TGFb SMAD3 inh inconclusive and HepG2 tox -59%.
`COc1ccc(Cl)cc1S(=O)(=O)NCc1ccc2c(c1)CCN2C(=O)c1cccc(C)c1` gave TGFb SMAD3 inh inconclusive and HepG2 tox -27%.
Cc1cc(=O)oc2c(C(=O)/C=C\c3cccs3)c(O)ccc12 was read as ATXN viability inactive, ATXN2 expr inh -2%, HT1080 IDH1KD tx 21µM*, TGFb SMAD3 inh -13%, HepG2 tox 3% and HT1080-NT tox inconclusive.
For Cc1ccc(Cl)cc1-c1cc(C(=O)NCc2cc(C(F)(F)F)cc(C(F)(F)F)c2)[nH]n1 the results were ATXN viability inconclusive, ATXN2 expr inh inconclusive, HT1080 IDH1KD tx inconclusive, TGFb SMAD3 inh 11µM*, HepG2 tox -50% and HT1080-NT tox inconclusive.
`CCc1nc2ccc(C(=O)NC3CCN(Cc4ccccc4)CC3)cn2c1N(C)Cc1cc2ccccc2s1` gave ATXN viability inconclusive, ATXN2 expr inh inconclusive, HT1080 IDH1KD tx inconclusive, TGFb SMAD3 inh inconclusive, HepG2 tox -111% and HT1080-NT tox 16µM*.
Screening COc1ccccc1-c1noc(CCCC(=O)Nc2cccc(C(F)(F)F)c2)n1 returned ATXN viability inconclusive, ATXN2 expr inh inconclusive, TGFb SMAD3 inh 13µM* and HepG2 tox -15%.
COc1ccc(CC(=O)Nc2c(C(=O)Nc3ccc(F)cc3)oc3ccccc23)cc1OC was read as ATXN viability inactive, ATXN2 expr inh 21%, TGFb SMAD3 inh 1% and HepG2 tox -3%.
Screening CCc1nc2ccc(C(=O)NCCCN(C)C)cn2c1N(C)CCCc1ccccc1 returned ATXN viability inconclusive, ATXN2 expr inh inconclusive, HT1080 IDH1KD tx 23µM*, TGFb SMAD3 inh 17%, HepG2 tox -79% and HT1080-NT tox 18µM*.
Screening COCCN(C)C(=O)c1cnn(-c2nccc(-c3cc(C)sc3C)n2)c1C returned ATXN viability inactive.
Screening CCCCCCCCCCCCCCCC(=O)OC(CC(=O)O)C[N+](C)(C)C (stereo not drawn) returned ATXN viability inconclusive, ATXN2 expr inh inconclusive, HT1080 IDH1KD tx inconclusive, TGFb SMAD3 inh -2%, HepG2 tox -1% and HT1080-NT tox 9.2µM*.
Screening CCOC(=O)c1sc(NC(=O)CCN2CCN(CC)CC2)c(C(=O)OCC)c1C returned ATXN viability inconclusive, ATXN2 expr inh inconclusive, HT1080 IDH1KD tx 18µM*, TGFb SMAD3 inh inconclusive, HepG2 tox -103% and HT1080-NT tox 23µM*.
CN1CCN(c2ccc(S(=O)(=O)N3CCCCC3)cc2NC(=O)/C=C/c2ccc(Cl)c([N+](=O)[O-])c2)CC1 was read as ATXN viability inconclusive, ATXN2 expr inh 22µM*, HT1080 IDH1KD tx inconclusive, TGFb SMAD3 inh inconclusive, HepG2 tox -97% and HT1080-NT tox -15%.
Screening N/C(=N\NS(=O)(=O)c1ccccc1C(F)(F)F)c1ccccn1 returned ATXN viability inactive, HT1080 IDH1KD tx -1%, TGFb SMAD3 inh 2%, HepG2 tox 9% and HT1080-NT tox 6%.
For CCOC(=O)C1=CN(Cc2cccc(F)c2)S(=O)(=O)NC1c1ccc(F)c(Cl)c1 (stereo not drawn) the results were ATXN viability inactive, ATXN2 expr inh inconclusive, HT1080 IDH1KD tx inconclusive, TGFb SMAD3 inh 16µM*, HepG2 tox -48% and HT1080-NT tox 26µM*.
CC(C)(C)c1ccc2c(c1)OC(C(=O)N/N=C/c1ccc([N+](=O)[O-])o1)CO2 (stereo not drawn) was read as ATXN viability inactive, ATXN2 expr inh -20%, HT1080 IDH1KD tx inconclusive, TGFb SMAD3 inh -10%, HepG2 tox -34% and HT1080-NT tox -25%.
COCCn1c(SCC(=O)Nc2ccc(NC(=O)c3ccco3)c(OC)c2)nc2ccccc2c1=O was read as ATXN viability inactive, ATXN2 expr inh -18%, HT1080 IDH1KD tx inconclusive, TGFb SMAD3 inh 0%, HepG2 tox 9% and HT1080-NT tox inconclusive.
For CC(C)C(=O)Nc1nnc(S(=O)(=O)N(C)Cc2ccc(F)cc2)s1 the results were TGFb SMAD3 inh 2% and HepG2 tox -3%.
For Cc1ccccc1C(=O)/C(C#N)=N/Nc1c(C)n(C)n(-c2ccccc2)c1=O the results were ATXN viability inconclusive, ATXN2 expr inh 7.1µM*, HT1080 IDH1KD tx inconclusive, TGFb SMAD3 inh inconclusive, HepG2 tox -5% and HT1080-NT tox -26%.
